Measured values taken from the antibiotic and cytotoxicity screens of Wong et al. (2023).
Out of some 39,000 compounds screened, about 3,300 (8.5%) were called active. This excerpt belongs to a sample that is enriched for actives.

Tested on: HepG2
Assay: cytotoxicity call (relative viability < 0.9)
Details: 10 µM

| Structure (SMILES) | cytotoxicity call |
| --- | --- |
| C[C@@H]1CN([C@@H](C)CO)C(=O)c2cccc(NC(=O)c3ccncc3)c2O[C@@H]1CN(C)Cc1ccc(Oc2ccccc2)cc1 | inactive |
| Cc1noc(C)c1S(=O)(=O)Nc1ccc2c(c1)C(=O)N([C@@H](C)CO)C[C@@H](C)[C@@H](CN(C)Cc1ccc(Oc3ccccc3)cc1)O2 | inactive |
| COc1ccc(NC(=O)Nc2ccc3c(c2)C(=O)N([C@H](C)CO)C[C@@H](C)[C@@H](CN(C)S(=O)(=O)c2cccs2)OCCCC[C@H](C)O3)cc1 | inactive |
| Cc1cc(C(=O)Nc2cccc3c2O[C@@H](CN(C)C(=O)NC(C)C)[C@H](C)CN([C@H](C)CO)C3=O)n(C)n1 | inactive |
| Cc1noc(C)c1S(=O)(=O)N(C)C[C@H]1Oc2ccc(NS(=O)(=O)c3ccc(F)cc3)cc2CC(=O)N([C@@H](C)CO)C[C@@H]1C | inactive |
| C[C@H](CO)N1C[C@H](C)[C@H](CN(C)Cc2ccc(Cl)c(Cl)c2)Oc2ccc(NC(=O)Cc3ccccc3)cc2CC1=O | inactive |
| C[C@H](CO)N1C[C@H](C)[C@H](CN(C)Cc2ccc(C(F)(F)F)cc2)OCCCC[C@H](C)Oc2ccc(NC(=O)NC3CCCCC3)cc2C1=O | inactive |
| CO[C@H]1CN(C)C(=O)c2ccc(NS(=O)(=O)CC(F)(F)F)cc2OC[C@H](C)N(C(=O)NC(C)C)C[C@@H]1C | inactive |
| COc1ccc(NC(=O)N(C)C[C@@H]2OCCCC[C@@H](C)Oc3ccc(NS(=O)(=O)c4c(C)noc4C)cc3C(=O)N([C@@H](C)CO)C[C@H]2C)cc1 | inactive |
| Cc1noc(C)c1NC(=O)N(C)C[C@H]1OCCCC[C@H](C)Oc2ccc(NS(=O)(=O)c3ccccc3)cc2C(=O)N([C@@H](C)CO)C[C@H]1C | inactive |
| C[C@H]1CN([C@@H](C)CO)C(=O)c2cc(NS(=O)(=O)c3cccs3)ccc2O[C@H]1CN(C)S(=O)(=O)c1cccs1 | inactive |
| COc1ccc(NC(=O)Nc2ccc3c(c2)CC(=O)N([C@@H](C)CO)C[C@H](C)[C@@H](CN(C)Cc2ccc(-c4ccccc4)cc2)O3)cc1 | inactive |
| O=C(N/N=C/[C@H](O)[C@@H](O)[C@@H](O)[C@H](O)C(=O)O)c1ccccn1 | inactive |
| C[C@@H]1CCCCO[C@@H](CN(C)Cc2ccc3c(c2)OCO3)[C@@H](C)CN([C@@H](C)CO)C(=O)c2cc(NC(=O)C3CCCCC3)ccc2O1 | inactive |
| C[C@H]1CCCCO[C@H](CN(C)Cc2ccccc2)[C@@H](C)CN([C@@H](C)CO)C(=O)c2cc(NS(=O)(=O)c3cccs3)ccc2O1 | inactive |
| COc1ccc(S(=O)(=O)Nc2ccc3c(c2)C(=O)N([C@@H](C)CO)C[C@H](C)[C@@H](CN(C)Cc2ccc(Cl)c(Cl)c2)OCCCC[C@@H](C)O3)cc1 | active |
| C[C@@H]1CN([C@H](C)CO)C(=O)c2c(c3ccccc3n2C)-c2ccccc2CO[C@H]1CN(C)C(=O)Nc1cccc(Cl)c1Cl | inactive |
| C[C@@H]1CN([C@H](C)CO)C(=O)c2cccc(NC(=O)c3nc4ccccc4s3)c2O[C@H]1CN(C)Cc1ccc(Oc2ccccc2)cc1 | inactive |
| Cc1noc(C)c1NC(=O)N(C)C[C@H]1Oc2c(NS(=O)(=O)c3cn(C)cn3)cccc2C(=O)N([C@@H](C)CO)C[C@@H]1C | inactive |
| C[C@@H]1CCCCO[C@@H](CN(C)C(=O)c2ccccc2)[C@@H](C)CN([C@H](C)CO)C(=O)c2cc(NC(=O)Nc3ccc(C(F)(F)F)cc3)ccc2O1 | active |
| O=C(C[C@@H]1CC[C@H]2[C@@H](COC[C@@H](O)CN2S(=O)(=O)c2ccccc2F)O1)N1CCC(Cc2ccccc2)CC1 | inactive |

| Structure (SMILES) | cytotoxicity call |
| --- | --- |
| Cc1noc(C)c1NC(=O)N(C)C[C@@H]1Oc2c(NC(=O)Nc3ccc(C(F)(F)F)cc3)cccc2C(=O)N([C@@H](C)CO)C[C@H]1C | inactive |
| O=S1(=O)C[C@H](NC[C@H]2C[C@@H]3C=C[C@H]2C3)[C@@H](O)C1 | inactive |
| Cc1noc(C)c1NC(=O)N(C)C[C@H]1OCCCC[C@@H](C)Oc2ccc(NC(=O)Nc3cccc4ccccc34)cc2C(=O)N([C@@H](C)CO)C[C@H]1C | inactive |
| C[C@H](CO)N1C[C@H](C)[C@H](CN(C)Cc2ccc3c(c2)OCO3)OCCCC[C@H](C)Oc2ccc(NC(=O)Nc3ccc(C(F)(F)F)cc3)cc2C1=O | active |
| COc1ccc(S(=O)(=O)Nc2ccc3c(c2)CC(=O)N([C@@H](C)CO)C[C@H](C)[C@H](CN(C)S(=O)(=O)c2ccccc2)O3)cc1 | inactive |
| COc1ccc(NC(=O)N(C)C[C@@H]2OCCCC[C@H](C)Oc3ccc(NC(=O)c4ccncc4)cc3C(=O)N([C@@H](C)CO)C[C@H]2C)cc1 | inactive |
| C=CCN1C(=O)[C@]2(O[C@H](CCO)[C@@H]([Si](C)(C)c3ccc(OC)cc3)[C@@H]2C)c2cc(NC(=O)[C@H](C)O)ccc21 | inactive |
| CC1=C(/C=C/C(C)=C/C=C/C(C)=C/C=C/C=C(C)/C=C/C=C(C)/C=C/C2=C(C)C(=O)[C@@H](O)CC2(C)C)C(C)(C)C[C@H](O)C1=O | inactive |
| C[C@@H]1CCCCO[C@H](CN(C)C(=O)Nc2ccc(C(F)(F)F)cc2)[C@H](C)CN([C@@H](C)CO)C(=O)c2cc(NS(=O)(=O)c3ccccc3)ccc2O1 | active |
| C[C@H](NC(=O)c1c(N)nn2cccnc12)c1cc2cccc(C#Cc3cnn(C)c3)c2c(=O)n1-c1ccccc1 | active |
| CC(C)(C)c1cc(NC(=O)Nc2ccc(Oc3ccnc4nc(O)cnc34)cc2F)n(-c2ccccc2)n1 | inactive |
| C[C@@H]1CCCCO[C@@H](CN(C)S(=O)(=O)c2ccccc2)[C@@H](C)CN([C@H](C)CO)C(=O)c2cc(NC(=O)NC3CCCCC3)ccc2O1 | inactive |
| C[C@H]1CC[C@@H]2C(C(=O)O[C@H]3[C@H]4O[C@@]4(C)[C@H]4[C@@H](O[C@H]5O[C@@H](CO)[C@@H](O)[C@@H](O)[C@@H]5O)OC=C[C@@]34O)=CO[C@H](O[C@H]3O[C@@H](CO)[C@@H](O)[C@@H](O)[C@@H]3O)[C@@H]21 | inactive |
| CCCNC(=O)Nc1ccc2c(c1)OC[C@H](C)N(Cc1ccc(-c3ccccn3)cc1)C[C@@H](C)[C@@H](OC)CN(C)C2=O | inactive |
| C[C@@H]1CN([C@H](C)CO)C(=O)c2cc(NS(=O)(=O)c3cccs3)ccc2O[C@@H](C)CCCCO[C@H]1CN(C)C(=O)NC1CCCCC1 | inactive |
| C[C@@H]1CN([C@H](C)CO)C(=O)Cc2cc(NS(C)(=O)=O)ccc2O[C@@H]1CN(C)Cc1ccc2c(c1)OCO2 | inactive |
| O=C(C[C@H]1CC[C@H](NC(=O)c2ccc(F)cc2)[C@H](CO)O1)NCc1ccncn1 | inactive |
| O=C(O)C[C@@H]1C=C[C@H](NC(=O)c2ccncc2)[C@@H](CO)O1 | inactive |
| COc1ccc(NC(=O)Nc2cccc3c2O[C@H](CN(C)C(=O)Nc2cccc4ccccc24)[C@H](C)CN([C@H](C)CO)C3=O)cc1 | active |
| Cc1ccc(S(=O)(=O)N(C)C[C@H]2OCCCC[C@@H](C)Oc3ccc(NC(=O)C4CCCCC4)cc3C(=O)N([C@H](C)CO)C[C@@H]2C)cc1 | active |
| CCn1cc(C(=O)O)c(=O)c2ccc(C)nc21 | inactive |

| Structure (SMILES) | cytotoxicity call |
| --- | --- |
| COc1ccc(-c2coc3c(OC)c(OC)cc(O)c3c2=O)cc1 | inactive |
| C[C@H](CO)N1C[C@H](C)[C@@H](CN(C)Cc2ccc3c(c2)OCO3)OCCCC[C@H](C)Oc2ccc(NC(=O)C3CCCCC3)cc2C1=O | inactive |
| Cc1ccc(S[C@]2(C(=O)NCCCN(C)C)CC(=O)N(Cc3ccccc3C(F)(F)F)[C@@H]2c2ccc(CO)cc2)cc1 | inactive |
| CC(C)NC(=O)Cn1ccc([N+](=O)[O-])n1 | inactive |
| CC1(C)S[C@H]2[C@@H](NC(=O)[C@@H](N)c3ccccc3)C(=O)N2[C@@H]1C(=O)O | active |
| Cc1noc(C)c1S(=O)(=O)Nc1ccc2c(c1)CC(=O)N([C@H](C)CO)C[C@H](C)[C@@H](CN(C)S(=O)(=O)c1ccc(Cl)cc1)O2 | inactive |
| CN(C)CC/C=C1/c2ccccc2Sc2ccc(Cl)cc21 | active |
| COc1cccc(NC(=O)N(C)C[C@H]2Oc3cc(C#CC4(O)CCCC4)ccc3S(=O)(=O)N([C@@H](C)CO)C[C@@H]2C)c1 | inactive |
| Cc1noc(C)c1S(=O)(=O)N(C)C[C@H]1OCCCC[C@H](C)Oc2ccc(NC(=O)Nc3ccccc3)cc2C(=O)N([C@H](C)CO)C[C@@H]1C | inactive |
| COC(=O)C1(C)CCCC2(C)c3ccc(O)c(C(C)C)c3CCC12 (stereo not drawn) | active |
| C[C@H]1CN([C@@H](C)CO)C(=O)c2cc(NC(=O)CCN3CCOCC3)ccc2O[C@H]1CN(C)C(=O)Nc1ccc2c(c1)OCO2 | inactive |
| Cl.Clc1ccc2c(c1)CCc1cccnc1C2=C1CCNCC1 | active |
| C[C@@H](CN1CCCCC1)C(=O)NN | inactive |
| COCC(=O)Nc1ccc2c(c1)C(=O)N(C)C[C@@H](OC)[C@H](C)CN(C(=O)Nc1ccccc1F)[C@H](C)CO2 | inactive |
| O=C(Nc1cccc2cccnc12)[C@@H]1[C@H](c2cc(Cl)cc(Br)c2)CC(=O)N1C(=O)OCc1ccccc1 | active |
| Cn1cnc(S(=O)(=O)N[C@H]2CC[C@H](CC(=O)NCC3CC3)O[C@@H]2CO)c1 | inactive |
| NC(=O)NS(=O)(=O)c1ccc(N)cc1 | inactive |
| C[C@@H]1CCCCO[C@@H](CN(C)C(=O)C2CCCCC2)[C@H](C)CN([C@H](C)CO)C(=O)c2cc(NS(=O)(=O)c3cccs3)ccc2O1 | inactive |
| CN(C)C(=O)Cn1c(=O)oc2ccccc21 | inactive |
| C[C@@H]1CN([C@@H](C)CO)S(=O)(=O)c2ccc(C#CC(C)(C)O)cc2O[C@H]1CN(C)Cc1ccc(F)cc1 | inactive |
| CNC[C@@H]1Oc2ccc(NC(=O)CCN3CCOCC3)cc2CC(=O)N([C@H](C)CO)C[C@H]1C | inactive |
